Common to all, as to assay: NCI-60 one-dose screen, 48 h (100 = growth as untreated, 0 = no growth, -100 = all killed)
The test system of test [1] is EKVX NSCLC. The settings on record: 10 µM unless noted.
The subject of test [2] is SN12C renal. The settings on record: 10 µM unless noted.
In test [3] the test system is UO-31 renal. The settings on record: 10 µM unless noted.
The test system of test [4] is ACHN renal. The following applies: 10 µM unless noted.
The subject of test [5] is CAKI-1 renal. The following applies: 10 µM.
Test [6] deals with A498 renal. The settings on record: 10 µM unless noted.
Test [7] has as its system CCRF-CEM leukemia. The settings on record: 10 µM unless noted.
Test [8] has as its system MOLT-4 leukemia. The settings on record: 10 µM unless noted.
Test [9] deals with SR leukemia. The settings on record: 10 µM unless noted.
Test [10] concerns OVCAR-8 ovarian. The following applies: 10 µM unless noted.
Test [11] has as its system OVCAR-5 ovarian. The following applies: 10 µM unless noted.
In test [12] the test system is OVCAR-4 ovarian. The following applies: 10 µM unless noted.
The test system of test [13] is SK-OV-3 ovarian. The following applies: 10 µM unless noted.
Test [14] has as its system IGROV1 ovarian. The following applies: 10 µM unless noted.
Test [15] has as its system OVCAR-3 ovarian. The following applies: 10 µM unless noted.
In test [16] the test system is NCI/ADR-RES ovarian. The following applies: 10 µM unless noted.
Test [17] relates to RPMI-8226 leukemia. The settings on record: 10 µM unless noted.
Test [18] has as its system HS 578T breast. The settings on record: 10 µM unless noted.
The test system of test [19] is TK-10 renal. The settings on record: 10 µM unless noted.

This is part of a sample that, as a whole, favours compounds with a hit. Of some 83,000 tested, about 20% had one in any assay.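 Percent growth is the endpoint: 0 to 100 indicates growth inhibition (40 means 60% inhibition), 0 means no net growth, and negative values indicate cell death.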 Unmarked numbers belong to inactive results. Active and inactive are the calls of the source. Rule for the calls: active = growth percent below 10; inactive = the rest.

With `Nc1nccc2c1ccn2-c1ccc(NC(=O)Nc2cccc(C(F)(F)F)c2)cc1`, the growth in [1] is 93.7%; in test [2], 87.1%; in [3] it was 81.4%; in test [4], 91.6%; in test [5] it was 97.4%; in test [6], 88.4%. Moreover, the growth is 94.1% in [7]; 82.8% in [8]; 91.5% in test [9]; 93.1% in test [10]; 97.9% in [11]; 108% in test [12]. Also, the growth in test [13] was 104%; in test [14], 95.1%; in test [15], 80.8%; in [16], 89.3%.

With `C=CCn1c(SCC(=O)Nc2ccc(C(=O)/C=C/c3cc(OC)c(OC)c(OC)c3)cc2)nnc1-c1ccc(OC)cc1`, the growth in [1] is 14.1%; in [2], 13.8%; in test [3], -79.6% (active); in [4], -56.1% (active); in [5], 16.5%; in [6] it was -3.03% (active). Also, the growth is 6.53% (active) in test [7]; -33.1% (active) in test [17]; 7.47% (active) in [10]; 9.19% (active) in [11]; 19.3% in test [12]; 16.6% in test [13]. The growth in [14] was -3.21% (active); in test [15], -45.9% (active); in test [18], 32.5%; in [16], 20.1%.

In the case of `Cc1cc(N2CCOCC2)nc(N(CCNc2ccnc3cc(Cl)ccc23)Cc2ccco2)n1`, the growth in [1] was 56.7%; in test [3], 24.3%; in test [19], 10.9%; in test [4], 27%; in [6], 50.9%; in test [7] it was -11.3% (active). The growth in test [8] was 5.1% (active); in test [9], -22.6% (active); in [17], -21.6% (active); in test [10] it was 34.6%; in test [11], 101%; in test [12], 37.2%. Moreover, the growth in test [13] was 91.1%; in [14], 40.7%; in [15], -64.3% (active); in [18], 64%; in [16], 50.8%.

With `COC(=O)c1oc2c(C(=O)/C=C/c3ccc(OC)cc3)c(OCCN3CCOCC3)ccc2c1C`, the growth in test [1] was 9.46% (active); in [2], 17.5%; in test [3], -66.4% (active); in test [19] it was 25.4%; in test [4] it was -34.5% (active); in test [6] it was -47.7% (active). Also, the growth in test [7] is -38.4% (active); in [8], -20.5% (active); in test [9], -28% (active); in test [17], -50.7% (active); in test [10], -37.6% (active); in [11] it was 29.8%. Besides, the growth was 16% in test [12]; 17.9% in [13]; -4.01% (active) in test [14]; -15.1% (active) in test [18]; 9.24% (active) in [16].

For `CC(=S)Nc1ccccc1`, the growth in test [1] was 87.3%; in [2], 92.9%; in test [3] it was 81.5%; in [19], 109%; in test [4], 97.4%; in test [6], 103%. The growth in test [7] is 102%; in [8] it was 103%; in test [9] it was 103%; in test [17], 99.7%; in test [10], 94.5%; in [11], 99.8%. For the same compound, the growth is 95.4% in [12]; 87.6% in test [13]; 89.8% in test [14]; 101% in [15]; 98.7% in test [18]; 100% in test [16].

Take `CCOc1ccc(Cc2nccc3cc(OCC)c(OCC)cc23)cc1OCC`: the growth is 42% in test [1]; 58.9% in [2]; 37.5% in [3]; 68.6% in test [19]; 48% in [5]; 35.5% in test [6]. In addition, the growth in test [7] is 58.7%; in [8], 27.2%; in test [9] it was 26.7%; in [17], 47.3%; in test [10], 69.1%; in [12] it was 54.6%. Further, the growth was 87.2% in [13]; 16.6% in test [14]; 75% in [15]; 78.1% in test [18]; 65.3% in test [16].

In the case of `Cc1cn(C2CC(N=[N+]=[N-])C(COP(=O)(O)OP(=O)(O)OP(=O)(O)O)O2)c(=O)[nH]c1=O` (stereo not drawn), the growth in test [1] is 116%; in [2], 124%; in [3], 98.5%; in test [19], 113%; in [4], 124%; in [6], 131%. In addition, the growth in [7] was -98% (active); in test [8] it was 16.8%; in test [9], 24.3%; in [17], 60.7%; in test [10] it was 120%; in test [11], 93%. For the same compound, the growth is 108% in [12]; 104% in [13]; 75.5% in test [14]; 133% in test [18]; 111% in test [16].
